Publication PMC4336329 (PLoS ONE, 2015)
Hit rate of the full screen: of about 310,000 compounds, about 14,000 (4.5%) showed an effect of 50% or more. Effects have a minus sign here. This excerpt belongs to a sample that is enriched for strong results.

target: human ether-à-go-go-related gene (hERG) potassium channel (human, UniProt Q12809); assay: primary screen, population patch clamp on CHO cells stably expressing hERG; higher = less effect of the substance
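Also: peak tail current of the secondary pulse compared with the same well before compound.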

Sequence of human ether-à-go-go-related gene (hERG) potassium channel (Q12809 whole entry, looked up): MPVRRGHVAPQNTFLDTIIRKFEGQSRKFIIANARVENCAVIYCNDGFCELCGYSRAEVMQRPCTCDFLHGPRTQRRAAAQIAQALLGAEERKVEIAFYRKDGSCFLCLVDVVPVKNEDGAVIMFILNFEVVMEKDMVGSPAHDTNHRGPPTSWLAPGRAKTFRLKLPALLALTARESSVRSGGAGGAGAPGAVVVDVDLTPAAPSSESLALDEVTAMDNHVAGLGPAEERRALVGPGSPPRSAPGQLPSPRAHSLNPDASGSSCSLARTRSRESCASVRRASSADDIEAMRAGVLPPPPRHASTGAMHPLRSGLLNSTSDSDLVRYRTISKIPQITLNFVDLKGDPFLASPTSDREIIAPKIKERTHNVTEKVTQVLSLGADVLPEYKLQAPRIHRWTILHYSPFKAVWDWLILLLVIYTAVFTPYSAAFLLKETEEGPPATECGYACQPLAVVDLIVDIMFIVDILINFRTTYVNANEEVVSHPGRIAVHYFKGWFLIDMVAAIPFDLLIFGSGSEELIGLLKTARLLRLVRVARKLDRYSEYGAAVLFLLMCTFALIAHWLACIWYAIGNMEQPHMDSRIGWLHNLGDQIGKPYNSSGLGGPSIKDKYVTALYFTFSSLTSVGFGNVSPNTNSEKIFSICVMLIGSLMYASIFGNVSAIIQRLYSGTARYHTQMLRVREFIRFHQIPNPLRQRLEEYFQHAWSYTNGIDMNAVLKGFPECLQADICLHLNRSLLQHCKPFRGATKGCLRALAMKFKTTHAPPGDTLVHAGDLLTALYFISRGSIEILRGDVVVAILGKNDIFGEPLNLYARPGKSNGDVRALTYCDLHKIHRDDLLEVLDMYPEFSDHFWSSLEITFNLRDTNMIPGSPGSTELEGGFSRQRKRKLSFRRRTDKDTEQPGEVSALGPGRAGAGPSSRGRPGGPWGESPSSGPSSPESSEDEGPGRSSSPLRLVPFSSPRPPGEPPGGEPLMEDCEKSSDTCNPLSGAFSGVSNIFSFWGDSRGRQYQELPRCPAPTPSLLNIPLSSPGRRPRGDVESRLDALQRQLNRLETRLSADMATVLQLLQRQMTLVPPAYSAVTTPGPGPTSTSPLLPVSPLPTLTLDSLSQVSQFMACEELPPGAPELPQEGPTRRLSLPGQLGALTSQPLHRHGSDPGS

Row | SMILES | hERG current change (%, negative = inhibition) at 10uM [%]
1 | CN(CCOc1ccccc1)C(=O)C1CCN(C(=O)c2ccc(F)cc2)CC1 | -19.9
2 | O=C(c1cc([N+](=O)[O-])ccc1N1CCOCC1)N1CCOCC1 | 18.1
3 | O=C(O)/C=C/c1ccc([N+](=O)[O-])o1 | 22.2
4 | Cc1cc(CN(C)C(=O)c2ccc(OC3CCN(CCc4ccccc4)CC3)cc2)on1 | -74.1
5 | Cc1ccc(N=Nc2c(O)[nH]c(=O)[nH]c2=O)c([N+](=O)[O-])c1 | -5.68
6 | CC[N+](CC)(CCCCS(=O)(=O)[O-])CCNP1(=O)C=C(c2ccccc2)OC(c2ccccc2)=C1 | 9.75
7 | COc1ccc(C(CCN2CCCC(C)C2)c2c(OC)cc(OC)c3c(C)cc(=O)oc23)cc1 (stereo not shown) | -74.3
8 | CC(=O)c1ccc(NCC(=O)N2CCN(S(=O)(=O)c3ccccc3)CC2)cc1 | -5.61
9 | COc1cccc(NC(=O)CN(C)C(=O)/C=C/c2cn(Cc3ccccc3)nc2-c2cccnc2)c1 | -59.4
10 | COc1ccccc1N1CCN(C2CCN(C(=O)c3cccc(F)c3)CC2)CC1.O=C(O)C(=O)O | -33.1
11 | O=C(Nc1cccnc1)Nc1cc(Cl)cc(Cl)c1 | 6.81
12 | O=C(C1CCCN(S(=O)(=O)c2cc(Cl)ccc2Cl)C1)N1CCCC1 (stereo not shown) | -19.5
13 | CCC(=O)N1CCN(c2ccc(OC)cc2[N+](=O)[O-])CC1 | -19.5
14 | Cc1ccccc1NS(=O)(=O)c1cccc2nonc12 | 2.34
15 | COc1cccc(C(=O)NNC(=O)c2ccccc2-n2cccc2)c1 | 34.4
16 | CC(=O)c1sc(NC(=O)C2CC(=O)N(Cc3ccco3)C2)nc1-c1ccccc1 (stereo not shown) | -59.4
17 | O=C(Nc1ccc2c(c1)OCO2)c1cnn2c(C(F)(F)F)cc(-c3ccco3)nc12 | 2.24
18 | Cn1ccnc1/C(=N\NC(=O)c1ccc(O)cc1)c1cccc([N+](=O)[O-])c1 | -22.7
19 | Cc1cccc2cc(CN(CC3CCCO3)C(=O)c3cccnc3)c3nnnn3c12 (stereo not shown) | -5.82
20 | COc1ccc(C(C)(C)C)cc1NC(=O)COC(=O)c1nc2nccc(C)n2n1 | 3.17
21 | CC1=CC(C)(C)N(C(=O)CCl)c2ccccc21 | -39.7
22 | Cc1c(NC(=O)CN2C(=O)c3cccc4cccc2c34)c(=O)n(-c2ccccc2)n1C | 4.55

Row | SMILES | hERG current change (%, negative = inhibition) at 10uM [%]
23 | COc1ccc2nc(N(Cc3ccccc3)C(=O)CCNC(C)=O)sc2c1 | -8.54
24 | Cc1cccc(N2CCN(C(=O)COc3ccc4c(C)cc(=O)oc4c3C)CC2)c1C | 13.6
25 | CCOC(=O)c1cc(-c2cccnc2)nn1-c1ccccc1 | 9.52
26 | NC(=O)c1ccc(NC(=O)CCN2C(=O)c3ccccc3C2=O)cc1 | 16
27 | COc1cccc(C2C(C(=O)c3sc(C)nc3C)=C(O)C(=O)N2CCN2CCOCC2)c1 (stereo not shown) | 10.8
28 | COC(=O)c1ccc(N2CCN(C)CC2)c(NC(=O)COc2ccc(OC)cc2)c1 | -53.5
29 | CCOc1ccccc1CN1CCN(S(=O)(=O)CC)CC1.O=C(O)C(=O)O | 10.7
30 | NC(=O)c1cc(S(=O)(=O)Nc2cccc(Cl)c2)cs1 | -61.2
31 | CC(C)N(Cc1nc(-c2ccccc2)no1)C(=O)c1ccc(Br)o1 | -18.8
32 | CCSc1ncnc2c1sc1nc3c(cc12)COC(C)(C)C3 | -2.04
33 | CC(C)(C)OC(=O)NCCCCCNC(=O)c1[nH]cnc1C(=O)Nc1ccc(Cl)cc1 | -6.26
34 | O=C(NCc1cccs1)c1ccccc1[N+](=O)[O-] | -11.4
35 | COC(=O)c1ccc(NC(=O)CCc2nnc3ccc(N4CCC5(CC4)OCCO5)nn23)cc1 | 10.1
36 | CCN(Cc1ccc(NC(C)=O)cc1)CC1CCCN(CCc2cccc(F)c2)C1 (stereo not shown) | -24.4
37 | O=C(CCn1ccc2cc(S(=O)(=O)N3CCCC3)ccc21)NCCc1ccccc1 | -16.9
38 | O=C(c1cc(COc2c(F)cccc2F)on1)N1CCC(c2ccncc2)CC1 | -38.5
39 | CCCCn1c(Cc2ccccc2)nnc1SCC(=O)N1CCOCC1 | 0.754
40 | O=C(Cn1nc(-c2cccc(Cl)c2)ccc1=O)Nc1ccccc1Br | 10.7
41 | COc1ccc(OC)c(NC(=O)c2cccc(Cn3cc(Br)c([N+](=O)[O-])n3)c2)c1 | -13.9
42 | COc1ccc(C(=O)CC(=O)C(=O)Nc2cc(OC)c(OC)c(OC)c2)cc1 | 8.58
43 | Cc1c(CCOC(=O)c2ccc([N+](=O)[O-])cc2)sc[n+]1CC(=O)c1ccccc1.[Br-] | -63.7
